# The campaign covered roughly 66,000 compounds. About 960 (1.5%) showed an effect of 50% or more. The sample holds strong results, similar compounds and a random draw of the others, so the mix is not that of the screen.
# System: Trypanosoma brucei
# Experiment: Trypanosoma brucei 72 hour study
# Format: functional, organism-based
# Set-up: scale not given: in the data most compounds retested in dose-response had high values
smiles,measurement,setting,value
Fc1ccccc1CN(CCCn1ccnc1)CC1CCOC1.O=C(O)CC(O)(CC(=O)O)C(=O)O (stereo not drawn),Percent Effect,"30.3 µM, […]",-0.3397%
Cc1cc(CCC(=O)O)nc(C2CCCN2c2ccnc(C)n2)n1 (stereo not drawn),Percent Effect,"30.3 µM, […]",3.845%
Cl.Cl.c1cn(-c2cnc(C3CCNCC3)cn2)cn1,Percent Effect,"30.3 µM, […]",-23.68%
CC(C)(C)c1ccc(OCC(N)=O)c(CN2C[C@H]3C[C@H](O)C[C@H]3C2)c1,Percent Effect,"30.3 µM, […]",-10.55%
COc1ccc(C(=O)N2C[C@@H](NC(=O)N(C)C)[C@H](C(C)C)C2)c(OC)n1,Percent Effect,"30 µM, 30.03 µM",-11.49%
Cc1cc(CN(C)C2CCCN(Cc3noc(C)n3)C2)no1 (stereo not drawn),Percent Effect,"30.3 µM, […]",-25.02%
CN(Cc1cscn1)C1CCCN(Cc2noc(C3CC3)n2)C1 (stereo not drawn),Percent Effect,"30 µM, 30.03 µM",-28.03%
Cc1nc(CN(C)C2CCN(Cc3nc4ccccc4s3)C2)no1 (stereo not drawn),Percent Effect,"30 µM, 30.03 µM",13.35%
Cc1nc(CN2CCCC(N(C)Cc3cscn3)C2)no1 (stereo not drawn),Percent Effect,"30 µM, 30.03 µM",106.7%
Cc1nc(CN(C)C2CCN(Cc3ccc4ccccc4n3)C2)no1 (stereo not drawn),Percent Effect,"30.3 µM, […]",99.64%
Cc1nc(CN(C)C2CCN(Cc3nc4ccccc4n3C)C2)no1 (stereo not drawn),Percent Effect,10 µM,-9.408%
same,Percent Effect,"30.3 µM, […]",44.6%
Cc1occc1C(=O)N1C[C@@H]2OCCN(c3ncccn3)[C@@H]2C1.O=C(O)C(F)(F)F,Percent Effect,"30.3 µM, […]",-9.285%
CCN1C[C@@H]2[C@@H](OC)CCN(S(=O)(=O)c3ccccc3F)[C@@H]2C1.O=C(O)C(F)(F)F,Percent Effect,"30 µM, 30.03 µM",30.94%
Oc1ccc(-c2c(-c3ccccc3)ncn2C[C@H]2CCCN2)cc1,Percent Effect,"30 µM, 30.03 µM",67.04%
Cl.c1cc(CC2CCCNC2)nc(NCCc2cnccn2)c1 (stereo not drawn),Percent Effect,"30.3 µM, […]",-1.325%
Cn1cc(CN2CCC(F)(F)C3(CCN(c4cccnc4)C3)C2)cn1.O=C(O)C(F)(F)F.O=C(O)C(F)(F)F (stereo not drawn),Percent Effect,"30.3 µM, […]",3.133%
O=C1CN(C(=O)c2ccc(Cl)cc2)CC(O)CN1Cc1cccs1 (stereo not drawn),Percent Effect,"30.3 µM, […]",99.92%
CCOC(=O)C1(CCOC)CCCN(Cc2nccn2CC)C1 (stereo not drawn),Percent Effect,"30.3 µM, […]",-20.23%
CN1CC(=O)N(c2cccnc2)CC12CCN(C(=O)c1cccn1C)C2.O=C(O)C(F)(F)F.O=C(O)C(F)(F)F (stereo not drawn),Percent Effect,"30.3 µM, […]",-4.553%
Cc1ccc(-c2nc(CNC(C)CCO)[nH]c2-c2ccccn2)cc1 (stereo not drawn),Percent Effect,"30 µM, 30.03 µM",-54.5%
CO[C@H]1CN(C(C)C)C[C@@H]1NC(=O)Nc1ccc(C(F)(F)F)cc1,Percent Effect,"30 µM, 30.03 µM",82.01%
Cc1cc2nc(C(C)C)cc(NCCNc3ncccc3C)n2n1,Percent Effect,"30 µM, 30.03 µM",-45.75%
O=C(O)C(F)(F)F.O=C(c1ccnnc1)N1C[C@H](Oc2ccccn2)[C@H]2OCCC[C@H]21,Percent Effect,"30.3 µM, […]",-55.97%
COCCn1cc(NC(=O)NCC2CCN(c3ccccc3)C2)cn1 (stereo not drawn),Percent Effect,"30 µM, 30.03 µM",-68.77%
O=C(c1cc2cc(F)ccc2[nH]1)N1CCC(Nc2cccnn2)CC1,Percent Effect,"30.3 µM, […]",-6.499%
COc1ccc(CN2CCC[C@H]2c2nc(-c3cncnc3N)no2)cc1,Percent Effect,"30.3 µM, […]",-48.86%
O=C(O)C(F)(F)F.O=C(O)C(F)(F)F.c1cnc(N2C[C@H]3CCN(CCN4CCCC4)C[C@H]3C2)cn1,Percent Effect,"30.3 µM, […]",4.729%
O=C(c1cc(Cl)c[nH]1)N1CCCC(c2cc(C(F)(F)F)[nH]n2)C1 (stereo not drawn),Percent Effect,"30.3 µM, […]",80.28%
Cc1ccc(N2CCCC(c3[nH]ncc3Cc3ccccc3)C2)nn1 (stereo not drawn),Percent Effect,"30 µM, 30.03 µM",42.86%
CC(C)SCC(=O)NCc1cc2n(n1)CCCN(C1CCCCC1)C2,Percent Effect,"30 µM, 30.03 µM",-6.203%
CC(C)C1CN(c2cccc(C#N)n2)CCCN1CC1CC1 (stereo not drawn),Percent Effect,"30.3 µM, […]",-2.966%
O=C(O)C(F)(F)F.c1cnc(NC2COC3(CCN(Cc4nccs4)CC3)C2)cn1 (stereo not drawn),Percent Effect,"30.3 µM, […]",-510.2%
Cc1cc(=O)[nH]c(-n2nc(-c3ccccc3)cc2N)n1,Percent Effect,"30 µM, 30.03 µM",-3.849%
CN(C)c1ncc(C(=O)N2C[C@H]3C[C@H](Oc4ccccc4)C[C@H]3C2)cn1,Percent Effect,"30.3 µM, […]",8.214%
CC(C)Oc1cccc(-c2nc3c([nH]2)CCCNC3=O)c1,Percent Effect,"30 µM, 30.03 µM",-40%
CC(C)CNc1cc(-c2c[nH]nc2C2CCN(C(=O)C3CC3)C2)ccn1 (stereo not drawn),Percent Effect,"30.3 µM, […]",100.1%
CCC(C)Oc1ccc(CNCCc2c[nH]cn2)cc1Cl (stereo not drawn),Percent Effect,"30 µM, 30.03 µM",-7.702%
O=C1NCC(c2ccc(Cl)cc2)Cc2[nH]c(CCN3CCOCC3)nc21 (stereo not drawn),Percent Effect,"30.3 µM, […]",-6.17%
COCCN1CCC(CNC(=O)CCc2cc(F)ccc2F)C1 (stereo not drawn),Percent Effect,"30 µM, 30.03 µM",-4.617%
Cc1ccc(-n2cc(CN3CCOCC(CN(C)C)C3)cn2)cc1C (stereo not drawn),Percent Effect,"30.3 µM, […]",98.04%
CN1CCN(c2cc(NC(=O)Cn3ccc4ccccc43)ncn2)CC1,Percent Effect,"30.3 µM, […]",101.2%
Cc1nc(CN2CCCC3(CCN(c4cnn(C)c4)C3=O)C2)cs1.O=C(O)C(F)(F)F (stereo not drawn),Percent Effect,"30.3 µM, […]",-9.884%
Cn1ccc2c(C(=O)N3CCN(C(=O)C4CCCC4)CC3)cccc21,Percent Effect,"30.3 µM, […]",-0.9219%
Cc1nn(C(C)C)c(C)c1S(=O)(=O)Nc1cccc(F)c1,Percent Effect,"30 µM, 30.03 µM",-2.912%
O=C(O)C(F)(F)F.c1cnc(N2CCO[C@H]3CN(CC4CCOC4)C[C@H]32)cn1 (stereo partly drawn),Percent Effect,"30.3 µM, […]",-89.28%
CCc1nc(-c2cncnc2C2CCCNC2)no1.Cl (stereo not drawn),Percent Effect,"30.3 µM, […]",10%
Cc1cc(C(F)(F)F)nn1CC(C)C(=O)Nc1ccccn1 (stereo not drawn),Percent Effect,"30.3 µM, […]",13.6%

# Reference: ChEMBL document CHEMBL3988442, “University of Dundee, Small-Polar-MMV Screening Library” (2021)
